Reference: paper PMC4336329 (PLoS ONE, 2015)
Among all 310,000 compounds or so, about 14,000 (4.5%) showed an effect of 50% or more. Effects have a minus sign here. For the sample, strong results were picked, then their nearest neighbours and some compounds at random.

Biological target: human ether-à-go-go-related gene (hERG) potassium channel (human, UniProt Q12809)
Assay: primary screen, population patch clamp on CHO cells stably expressing hERG; higher = less effect of the substance
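Note: peak tail current of the secondary pulse compared with the same well before compound.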

Chain of human ether-à-go-go-related gene (hERG) potassium channel (Q12809 whole entry, looked up): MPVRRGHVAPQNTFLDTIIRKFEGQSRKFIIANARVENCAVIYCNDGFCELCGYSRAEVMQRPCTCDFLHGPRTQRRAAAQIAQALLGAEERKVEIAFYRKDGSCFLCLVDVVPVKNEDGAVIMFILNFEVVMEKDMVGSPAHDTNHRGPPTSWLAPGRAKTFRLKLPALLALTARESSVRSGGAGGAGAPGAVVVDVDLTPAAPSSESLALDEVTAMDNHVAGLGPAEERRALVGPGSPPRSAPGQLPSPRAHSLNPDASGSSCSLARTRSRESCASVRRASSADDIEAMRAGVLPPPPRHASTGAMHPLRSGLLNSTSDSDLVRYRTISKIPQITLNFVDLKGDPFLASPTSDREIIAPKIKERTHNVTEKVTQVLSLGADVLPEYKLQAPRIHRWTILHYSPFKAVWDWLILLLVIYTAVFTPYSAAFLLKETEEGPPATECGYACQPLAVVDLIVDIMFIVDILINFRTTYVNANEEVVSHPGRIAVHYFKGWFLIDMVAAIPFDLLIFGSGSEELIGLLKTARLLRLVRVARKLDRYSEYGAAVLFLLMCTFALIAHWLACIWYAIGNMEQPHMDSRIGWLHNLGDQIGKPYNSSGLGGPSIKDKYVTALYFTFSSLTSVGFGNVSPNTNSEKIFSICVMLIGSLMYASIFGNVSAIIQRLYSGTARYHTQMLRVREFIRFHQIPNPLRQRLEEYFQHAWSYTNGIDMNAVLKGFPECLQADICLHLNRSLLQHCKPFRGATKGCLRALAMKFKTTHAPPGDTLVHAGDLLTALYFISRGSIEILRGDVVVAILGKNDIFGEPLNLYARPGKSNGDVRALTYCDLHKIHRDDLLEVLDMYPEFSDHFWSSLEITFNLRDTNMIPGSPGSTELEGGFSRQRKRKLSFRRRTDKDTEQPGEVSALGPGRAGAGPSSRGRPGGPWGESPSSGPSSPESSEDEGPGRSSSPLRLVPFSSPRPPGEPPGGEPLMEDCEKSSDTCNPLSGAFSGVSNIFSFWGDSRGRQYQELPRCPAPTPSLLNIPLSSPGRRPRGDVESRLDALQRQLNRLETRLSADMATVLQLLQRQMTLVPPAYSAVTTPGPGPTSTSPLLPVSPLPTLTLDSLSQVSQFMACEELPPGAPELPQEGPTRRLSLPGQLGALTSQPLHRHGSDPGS

SMILES	hERG current change (%, negative = inhibition) at 10uM [%]
CC(=O)c1c(C)[nH]c(C(=O)CN2CCN(S(=O)(=O)c3ccccc3[N+](=O)[O-])CC2)c1C	-6.62
O=C(NCCS(=O)(=O)N1CCN(c2cccc(Cl)c2)CC1)c1ccco1	-73.8
CN1CCN(S(=O)(=O)c2cccc(C(=O)Nc3cc(C(N)=O)cc(C(N)=O)c3)c2)CC1	4.71
O=C(CC(c1ccccc1)c1ccccc1)NCC(O)c1ccc([N+](=O)[O-])cc1 (stereo not drawn)	-58.1
C/C=C/C(=O)N1CC2(CC(c3cccc(NC(=O)COc4ccc(Cl)cc4)c3)=NO2)C[C@@H]1C(N)=O (stereo partly drawn)	-41.4
COc1ccc(C(CNC(=O)c2cccc(S(=O)(=O)Nc3ccccc3OC)c2)N2CCCC2)cc1 (stereo not drawn)	-56.6
CN1CCc2c(n(CC(O)CN(CCO)CCO)c3ccccc23)C1=O.Cl (stereo not drawn)	6.94
Cc1ccc2c(CC(=O)NCCc3ccc(S(N)(=O)=O)cc3)coc2c1	-2.43
Cc1c(NC(NC(=O)CF)C(Cl)(Cl)Cl)c(=O)n(-c2ccccc2)n1C (stereo not drawn)	4.94
Cc1ccc(S(=O)(=O)N(C)c2c(C)ccc(S(=O)(=O)N3CCN(C)CC3)c2C)cc1	-60.8
O=C(CSc1nnc(CNC(=O)c2cccc(C(F)(F)F)c2)o1)NC1CCCC1	5.51
CC(NCc1ccc2c(c1)OCO2)c1ccccc1.Cl (stereo not drawn)	10.4
COc1ccccc1NC(=O)CCCN1C(=O)C2CC=CCC2C1=O (stereo not drawn)	11.1
N#CC(C#N)C(c1ccsc1)c1c(-c2ccccc2)[nH][nH]c1=O (stereo not drawn)	-3.36
CCN(Cc1ccccc1)C(=O)C1CCN(C(=O)Nc2ccccc2)CC1	14.8
CCOc1ccc(OCCC(=O)N2CCN(S(=O)(=O)c3cccc(F)c3)CC2)cc1	-62.4
Cc1cccc(N2CCN(C(=O)Cn3ccc4ccccc4c3=O)CC2)c1C	-23.1
CCCCCCCCCCOC(=O)Cn1c(COc2ccccc2OC)[n+](C)c2ccccc21.[Cl-]	-77.3
Cc1c(N2C(=O)/C(=C\c3ccccc3O)SC2=S)c(=O)n(-c2ccccc2)n1C	30.5
C[C@H]1CN=C(Nc2ccccc2)N1CCCC1CCCC1	-58.7
O=C(NCCS(=O)(=O)N1CCN(c2ccccc2F)CC1)c1ccc(Br)cc1	4.45

SMILES	hERG current change (%, negative = inhibition) at 10uM [%]
O=C(CNC(=S)N(CCCN1CCOCC1)Cc1cccs1)N1CCCC1	3.09
CCCCN(C)CCNC(=O)c1cc2c(-c3cccc(OC)c3)nn(C)c2s1	-49.5
CC(NC(=O)CN1CCN(c2ccc(Cl)cc2)CC1)c1ccccc1 (stereo not drawn)	-42.7
O=C(CCCC(=O)N(c1ccc2c(c1)OCCO2)C(C(=O)NC1CCCCC1)c1ccc(F)cc1)Nc1ccccn1 (stereo not drawn)	10
CC(=O)c1ccc(Nc2cc(C)nc3ccc(C)cc23)cc1	-74.5
CCN(CC(=O)NCc1ccco1)S(=O)(=O)c1ccc(F)cc1	5.61
Cc1c([C@@H]2C[C@H]3CN(Cc4cccc(Cl)c4)C(=O)[C@]34CCCN24)cnn1C	-45.5
Cc1cc(NC(=O)CN(C)S(=O)(=O)c2ccc(-c3ccc(=O)[nH]n3)s2)ccc1Br	7.95
O=C(NCCc1cccs1)C1CCC(=O)N(CCc2cccc(F)c2)C1 (stereo not drawn)	-26.1
CN(C)/C=N/C(=S)Nc1cc(Cl)cc(Cl)c1	27.2
CC(=O)NCc1nnc2c3ccccc3c(-c3ccccc3)nn12	-31.9
COc1ccc(N2CCN(C(=O)c3cc(=O)c4cc(C)c(C)cc4o3)CC2)cc1	0.819
CCN1CCN(C(=O)c2cc3c(s2)-c2ccccc2S(=O)(=O)C3)CC1	-11.2
Cc1cccc(NC(=O)NCCN2CCCCC2)c1	-25
Cc1noc(C)c1CSc1nc2ccccc2s1	-10.1
O=S(=O)(c1ccc(Cl)cc1)c1nc(-c2ccccc2F)oc1NCCN1CCOCC1	-67
O=C(Nc1cc(Cl)ccc1N1CCOCC1)c1cccnc1Cl	1.8
CCc1nnc(NC(=O)CN2CCN(c3nc(-c4ccccc4)cs3)CC2)s1	-11.8
CCCCC(=O)NC(c1ccc(OC)c(OC)c1)c1c(O)ccc2ccccc12 (stereo not drawn)	-13.7
COc1ccc2c(c1)c(C(O)CN1CCC(Cc3ccccc3)CC1)c(C)n2C (stereo not drawn)	-71
CCCCN1C(Nc2ccccc2)=NC[C@@H]1C	14.4
